Assay outcomes: PubChem, National Center for Advancing Translational Sciences (NCATS)
D1 PAM – potentiators of human D1 dopamine receptor | P21728 | HEK293 TREx D1 cells, calcium flux, dopamine EC20 potentiation | potentiation, % at 10 µM | 360,000 tested, 0.036% active; in the data active = potentiation above about 30%; also: 0% is about no effect
Target sequence (P21728 whole entry, looked up): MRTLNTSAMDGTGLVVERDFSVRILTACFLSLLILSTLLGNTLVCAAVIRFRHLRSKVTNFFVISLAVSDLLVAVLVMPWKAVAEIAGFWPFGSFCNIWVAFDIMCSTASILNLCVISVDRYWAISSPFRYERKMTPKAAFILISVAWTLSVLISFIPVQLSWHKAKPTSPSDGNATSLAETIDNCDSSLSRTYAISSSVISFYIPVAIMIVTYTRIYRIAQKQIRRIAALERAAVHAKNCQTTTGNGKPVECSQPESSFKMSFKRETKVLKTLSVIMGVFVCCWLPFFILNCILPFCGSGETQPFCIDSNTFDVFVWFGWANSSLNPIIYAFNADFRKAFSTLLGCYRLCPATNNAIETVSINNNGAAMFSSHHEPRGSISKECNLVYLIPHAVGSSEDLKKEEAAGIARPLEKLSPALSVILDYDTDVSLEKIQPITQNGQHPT
D1 antagonist – antagonists of human D1 dopamine receptor; HEK293 TREx D1 cells, calcium flux, dopamine EC80; hits give low values; activity change, negative = inhibition, % at 10 µM; 360,000 tested, 3.2% active; AID 504652; in the data active = activity change below about -30%; also: % is scaled to controls: 0 for no effect and ±100 for the full control effect
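Tetracycline-induced HEK293 T-REx cells with force-coupled D1 receptor were loaded with a no-wash calcium dye. Compound was added after a 10 s baseline and read kinetically for 180 s; EC80 dopamine was then added and calcium flux followed another 180 s.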
D1 ag – human D1 receptor agonism; AID 504660; 360,000 tested, 1% active; activation, % at 2 µM; P21728; HEK293 T-REx D1 cells, calcium flux, agonist mode; in the data active = activation above about 30%; also: 0% is about no effect
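Tetracycline-induced HEK293 TREx D1 cells, force-coupled to calcium signalling, were dye-loaded with a no-wash calcium kit. Compound was pin-added after a 10 s baseline. Fluorescence was read kinetically at 1 cycle/s for 180 s, with calcium rises flagged as agonism.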
D3 ag – agonists of human D3 dopamine receptor; 410,000 tested, 0.58% active; P35462; max activation, %; AID 652048; D3R DiscoveRx beta-arrestin cells, luminescence, 90 min; in the data active = max activation above about 30%; also: 0% is about no effect
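Agonist mode: compounds and dopamine controls were applied to plated cells for 90 min at 37 degrees C after an overnight attachment at 1500 cells/well. Luminescent read-out followed 30 - 60 minutes at room temperature with DiscoveRx detection reagent.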
D3 antag – D3 dopamine receptor (human) antagonism. P35462. D3R cells, DiscoveRx beta-arrestin luminescence, antagonist mode; hits give low values. max response, negative = inhibition, %. 360,000 tested, 2.5% active; in the data active = max response below about -50%; also: % is scaled to controls: 0 for no effect and ±100 for the full control effect
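Cells plated overnight at 1500 cells/well, then exposed to library compounds with dopamine controls for 90 minutes at 37 degrees C. DiscoveRx reagent added for 30–60 minutes at room temperature; luminescence read, quantitative HTS format.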
* hit, by the source's call; ? = inconclusive; / = no result shown; ! = a repeat was not active. Compounds with a hit are over-represented: about 6% of the library has one in this group of screens.

SMILES | D1 PAM | D1 antagonist | D1 ag | D3 ag | D3 antag
CCN(Cc1ccccc1)Cc1cc(OC)cc(OC)c1 | -5 | 2 | 0 | -51 | -56*
Cc1cc(C)c(OCCNCc2ccccc2)c(C)c1 | -2 | 6 | 2 | -13 | -15
Cc1ccc(NC(=O)C2=CC(c3ccc4c(c3)OCO4)=NS(=O)(=O)N2C)cc1 | -2 | 8 | 3 | -17 | /
CCN(CC)c1ccc(NC(=O)CN2CCN(c3nc(C)cc(C)n3)CC2)cc1 | 0 | -33* | 13 | -6 | 0
Cc1ccc([N+](=O)[O-])cc1NC(=S)NCCc1ccccc1 | -4 | -36* | 23 | -16 | ?
COc1cc(Cl)c(C)cc1NC(=O)CNC(=O)Cn1ccc2ccccc2c1=O | 0 | -4 | 1 | 1 | /
Cc1ccc(N2C(=O)c3cccc4c(C(=O)O)ccc(c34)C2=O)cc1 | 3 | 10 | 17 | / | /
C#CCOCCOCCOCCNc1nc(N2CCN(C(=O)CCCCCCCCCCNC(=O)[C@@H](CCC(=O)O)n3cc(CCCCCN)nn3)CC2)nc(N2CCN(C(=O)CCCCCCCCCCNC(=O)[C@@H](CCC(=O)O)n3cc(CCCCCN)nn3)CC2)n1 | -6 | -32* | 10 | 9 | 24
CN1C(=O)/C(=C2/C=Cc3ccccc3N2CCCS(=O)(=O)O)SC1=S | 3 | 1 | 2 | -25 | -125*
Cn1c(CN2CCN(CC#N)CC2)c(C#N)c2ccccc21 | -5 | -8 | 2 | -1 | -13
Nc1nonc1C(=O)NC(c1ccccc1)c1ccccc1 | -1 | -36* | 0 | 1 | 11
Cc1nc(N2CCc3ccccc3C2)[nH]c(=O)c1Cc1ccccc1 | -6 | -44* | 3 | 3 | 12
COCCNC(=O)C1(C)CCCN(CCOc2ccc(Cl)cc2)C1 (configuration not stated) | / | / | / | -6 | -55*
CCOc1ccc(C(=O)Nc2ccc(-c3nc4cc(CC)ccc4o3)cc2)cc1 | -2 | 12 | 3 | 0 | /
COc1ccc(S(=O)(=O)Nc2ccc3c(c2)n(C)c(=O)n3C)cc1C | / | 3 | 11 | -2 | 2
CCN(CC(=O)Nc1cc(Cl)ccc1C)CC(=O)NC1CC1 | / | / | / | -2 | -21
CCOc1ccccc1-c1nc(-c2ccc(NC(=O)c3ccc(Br)o3)cc2)no1 | -5 | 7 | 5 | 57* | 21
CCN(CC)CCNC(=O)/C(=N\O)c1ccccn1 | -1 | 3 | 1 | 0 | 10
Cc1cc(C)c(NC(=O)Cn2nnc(-c3ccccc3)n2)c(C)c1 | 1 | -7 | -1 | 3 | /
O=C(c1ccc(-c2cccc(C(F)(F)F)c2)o1)N1CCCCCCC1 | 1 | -40* | 0 | -3 | 3
CC(C)(CNC(=O)c1ccccc1NS(C)(=O)=O)N1CCCCC1 | -5 | -6 | 1 | -21 | -58*
COc1ccccc1-c1noc(CCCC(=O)Nc2cccc(C(F)(F)F)c2)n1 | -2 | -19 | 2 | -21 | /
Cc1ccc(S(=O)c2ccc(NC(=O)C3CC3)cc2C#N)cc1 (configuration not stated) | -9 | -31* | 25 | 3 | -11
CCN(CCCn1c(=S)[nH]c2ccc(N3CCOCC3)cc2c1=O)c1ccccc1 | 0 | 7 | 1 | -1 | -21
Cc1cccc(-c2csc3ncnc(Sc4nnnn4C)c23)c1 | 5 | -4 | 0 | / | /
SMILES | D1 PAM | D1 antagonist | D1 ag | D3 ag | D3 antag
CCCn1c(SCC(=O)c2cc(C)n(-c3cc(C)on3)c2C)n[nH]c1=O | -2 | -8 | 14 | 31* | 11
CC(=O)Oc1ccc(Cn2c(C)c(C(=O)NCc3ccccc3C(F)(F)F)sc2=O)cc1 | / | / | / | 6 | 6
COc1cccc(OCCCCN2CCCCC2)c1 | -3 | 26 | -1 | -33 | -83*
Cc1cccc(CN2CCN(C(=O)c3cccc4ccccc34)CC2)c1 | 0 | -7 | 1 | 2 | 12
Nc1ccc(C(=O)N/N=C\c2cc(N=Nc3cccc4ccccc34)ccc2O)cc1 | 0 | -10 | -2 | -3 | -95*
CCCCCCCCCCCCCCCC(=O)OCC(COC(=O)CCCCCCCCCCCCCCC)OC(=O)CCCCCCCCCCCCCCC | / | / | / | 6 | /
